In PubChem BioAssay AID504582 (Broad Institute, 2011) one finds growth rescue data, which are given here for 58 compounds.

Out of some 340,000 compounds screened, about 2,300 (0.68%) were called active. The sample holds actives, similar compounds and a random draw of the others, so the mix is not that of the screen. A number with no mark means an inactive call. Cut-off read from the data, not from the text of the source: active = growth rescue above about 28% (passing the limit was not always enough); inconclusive = no clear call, values can overlap the other calls.

The nature of the experiment: rescue of yeast from PfHsp40 toxicity, primary screen, S. cerevisiae, ATP luminescence (AID 504582).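 Note: yeast W303a lacking pdr1 and pdr3 grown in galactose medium; growth measured after three days at 30 °C.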 The following applies: S. cerevisiae expressing PfHsp40, growth rescue, at 12.5 µM, active compounds read high.
`O=C(NN=Cc1ccccc1O)NN=Cc1ccccc1O`: the growth rescue was -0.914%.

Consider `CCC1CCCCN1C(=O)CSc1nc2c(c(=O)n(C)c(=O)n2C)n1C` (stereo not drawn), for which the growth rescue was 17.3%. The result for `Cc1cc(C(=O)NCCc2ccc(Cl)cc2)c(C)o1` reads 52.1% (active). As for `COc1ccccc1NC(=S)N1CCN(C(c2ccccc2)c2ccccc2)CC1`, the figure is -0.67%; as for `Cc1cc(NC(=O)CSc2nc(=O)cc(N)n2-c2ccc(F)cc2)no1`, -0.428%.

`COc1cc(NC(=O)COc2ccccc2Cl)ccc1NC(=O)C(C)C`: the growth rescue was 1.17%. As for `CCCCOC(=O)c1ccc(N2C(=O)CC(N3CCN(C/C=C/c4ccccc4)CC3)C2=O)cc1` (stereo not drawn), the figure is 0.282%. For the compound `Cn1cc(Cl)c(C(=O)NNC(=S)Nc2cccc(Cl)c2)n1`, the growth rescue was -0.14%. As for `Cc1c(C(=O)NCCN2C(=O)S/C(=C\c3cccs3)C2=O)cccc1[N+](=O)[O-]`, the growth rescue is 0.66%. Regarding `CN1CCN(C(=O)N2c3ccccc3CCc3ccccc32)CC1`, the growth rescue is -1.45%. The result for `CCNC(=O)c1cnn(-c2ccccc2)c1-c1ccccc1` reads -3.15%. For `CCOC(=O)c1ccc(N2C(=O)CC(N3CCN(C(=O)c4ccccc4)CC3)C2=O)cc1` (stereo not drawn), the growth rescue is 53.1% (active). As for `COc1cccc(-n2c(=S)sc3c(=O)n(-c4ccccc4C)c(SCC(=O)O)nc32)c1`, the growth rescue was -1.96%. As for `CCOC(=O)C1CCN(Cc2coc3ccc(Cl)cc3c2=O)CC1`, the figure is -0.75%. As for `COc1ccc2c(c1)C=CC1(O2)N(CCO)c2ccccc2C1(C)C` (stereo not drawn), the figure is -0.159%.

As for `O=C(Cn1cnc2c(nnn2-c2ccccc2)c1=O)N1CCC(Cc2ccccc2)CC1`, the growth rescue was -0.205%.

With `CC(=O)c1ccc(OCC(O)CN2CCN(S(=O)(=O)c3cccc(Br)c3)CC2)cc1` (stereo not drawn), the growth rescue was 26.4% (active). As for `COc1ccc(C(=O)Nc2ccccc2C(=O)N/N=C/c2ccc(O)c(OC)c2)cc1`, the growth rescue is 40.9% (active).

In the case of `O=[N+]([O-])c1ccc(N2CCN(S(=O)(=O)c3ccccc3)CC2)cc1N1CCc2ccccc2C1`, the growth rescue is -0.201%. The result for `CC(C)(C)OC(=O)C[C@@H]1C/C=C\C[C@@H](CC(=O)N[C@H](CO)Cc2ccccc2)C(=O)NCCOC1=O` reads -0.196%; that for `O=C(OCCN=C1NS(=O)(=O)c2ccccc21)c1cccc([N+](=O)[O-])c1`, 0.884%. Take `O=C(OCC(=O)c1cccs1)c1ccc([N+](=O)[O-])o1`: the growth rescue is -1.26%.

As for `CCOC(=O)c1cnc(Nc2nc3ccccc3o2)nc1CSC(=S)N1CCCCC1`, the growth rescue was -0.518%. As for `CC(=O)NNc1cc(=O)c2c(=O)n(C)c(=O)n(C)c2[nH]1`, the figure is -1.81%; as for `NC(=O)NC(=O)CSc1nc2cc([N+](=O)[O-])ccc2n1-c1cccc(C(F)(F)F)c1`, 0.555%; as for `CCCCNC(=S)N/N=C1\CCCCc2ccccc21`, 63.9% (active).

`O=c1oc2ccccc2cc1-c1csc(Nc2ccc(O)cc2)n1`: the growth rescue was 77.4% (active). The result for `Cc1ccc2nc(C)c3c(c2c1)N(c1ccccc1)CC3` reads -0.127%. For the compound `O=C1CC(=O)Nc2cc(S(=O)(=O)N3CCN(c4cccc(C(F)(F)F)c4)CC3)ccc2N1`, the growth rescue was -1.27%. The result for `COc1cccc(CNC(=O)C2CCCN(S(=O)(=O)N3CC(C)CC(C)C3)C2)c1` (stereo not drawn) reads 0.206%; that for `CN(C)C(=O)CCC(=O)N1CCCCC1C(=O)Nc1ccc(Oc2ccccc2F)cc1` (stereo not drawn), 141% (active); that for `COc1ccc(NCCc2ccccn2)cc1`, -0.895%. For the compound `CCN(CC(=O)Nc1c(F)cccc1F)C(=O)CN1c2cccc3cccc(c23)S1(=O)=O`, the growth rescue was 0.416%.

Regarding `Nc1ccccc1SC(C[N+](=O)[O-])c1ccccc1` (stereo not drawn), the growth rescue is 33.7% (active).

For `COc1ccc2sc(-c3ccc(S(C)(=O)=O)cc3)c(C#Cc3cncn3C)c2c1`, the growth rescue is -1.56%. As for `COc1ccccc1C(=O)Nc1ccc(OCc2nnc3c4ccccc4c(C)nn23)cc1`, the figure is 1.5%. The result for `CCCCC(=O)NC(c1ccc(OC)c(OC)c1)c1ccc2cccnc2c1O` (stereo not drawn) reads 222% (active). With `O=C(COC(=O)c1ccc(Br)o1)NC12CC3CC(CC(C3)C1)C2`, the growth rescue was 4.21%. As for `S=c1c2[nH]cnc2ncn1CCSc1ncnc2nc[nH]c12`, the figure is -2.56%; as for `O=C(Nc1sc2c(c1C(=O)O)CCC2)c1ccccc1F`, 0.175%.

In the case of `CC(Sc1nnc(-c2cccs2)n1C1CC1)C(=O)NCC1CCCO1` (stereo not drawn), the growth rescue was -0.606%. As for `COc1cccc(-n2c(SCC(=O)c3c[nH]c4ccccc34)nc3ccccc3c2=O)c1`, the figure is -1.82%; as for `CC(C)NC(=O)N1CCN(c2ccncc2S(=O)(=O)N2CCCCC2)CC1`, -0.643%. As for `CCCc1nc(SCC(=O)Nc2ccc(S(=O)(=O)N(C)C)cc2)c2ccccc2n1`, the figure is 56.5% (active).

Take `Cc1ccc2[nH]c(C)c(CCNC(=O)NC3CCCCC3)c2c1`: the growth rescue is -0.354%. As for `COc1ccc(C(=O)N(C)CC(O)c2ccccc2)cc1OC1CCN(C(C)=O)CC1` (stereo not drawn), the figure is 2.54%. As to `NC(=O)C1CCN(C(=O)c2cn(-c3ccccc3)nc2-c2cccnc2)CC1`, the growth rescue is -1.23%.

With `COc1ccc(-c2nc3ccccc3c(=O)n2CCc2ccc(O)cc2)cc1`, the growth rescue was 31.2% (active). Regarding `COc1ccc(NCc2nnc(SCc3ccccc3)n2-c2ccc(OC)cc2)cc1`, the growth rescue was -1.36%. As for `COc1cccc2c(=O)n(CC(=O)N3CCCCCC3)ccc12`, the figure is -0.593%; as for `COc1ccc(C2COC(=O)C2=N)c(NC(=O)c2ccccc2)c1` (stereo not drawn), -1.79%. Take `Cc1ccc2c(c1)C(c1ccccc1)N(C(=O)c1ccc(F)cc1)CC(=O)N2` (stereo not drawn): the growth rescue was 0.27%. Take `Cc1cc(C(=O)NCCc2ccc(Cl)cc2)n(-c2ccccc2)n1`: the growth rescue was 0.0165%. The result for `O=C(N[C@@H](Cc1c[nH]c2ccccc12)C(=O)O)OCC1c2ccccc2-c2ccccc21` reads -1.08%; that for `O=C(NN=Cc1ccccc1)c1ccccc1`, 0.391%; that for `O=C(NCCN1CCOCC1)c1cc(Sc2cccc(Cl)c2)nc2ccccc12`, 1.79%. In the case of `COc1ccc(C(=O)Nc2sc(C)c(C)c2CN2CCOCC2)cc1`, the growth rescue is 0.992%. The result for `Cc1ccc2c(c1)N(CC(=O)N1CCOCC1)C(=O)CO2` reads -0.417%.
